Most compounds without a hit are left out; they make up all but 1.3% or so of the library.
Gli-Sufu antag = Gli-Sufu pathway antagonism | Sufu-KO-LIGHT fibroblasts, Gli luciferase reporter luminescence | inhibition, % at 5 µM | hit rate 0.74% among 340,000 | AID 588413;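 active = inhibition above about 55%, limit read from the data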;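 also: 0% = DMSO-treated cells and 100% = wells with medium but no cells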
LRH-1 inv ag = NR5A2 inverse agonism in reporter assay. O00482. HEK293T StAR-luciferase reporter, LRH-1 transfected, 24 h. inhibition, % at 3.6 µM. hit rate 0.13% among 360,000;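 active = inhibition above the mean inhibition of all tested compounds plus 3 SD, cut at about 73% in these data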;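 also: 0% = DMSO wells and 100% = reporter-only cells lacking LRH-1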
NR2F2 inh = blocks human COUP-TFII nuclear receptor. P24468. inhibition, % at 8.6 µM. hit rate 0.7% among 370,000. AID 686940. HEK293T NGFI-A luciferase reporter, luminescence;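 active = inhibition above a per-plate cutoff, mean inhibition of test wells between control levels plus 3 SD, cut at about 38% in these data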;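 also: cells cotransfected with COUP-TFII expression vector driving the NGFI-A reporter; 0% = median of COUP-TF2 test wells and 100% = reporter-only cells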
NCOA2 inhibitor = inhibits human steroid receptor coactivator 2. hit rate 0.17% among 370,000. Q15596. HEK293 GAL4-SRC2 luciferase reporter, luminescence. inhibition, % at 9 µM;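 active = inhibition above the mean inhibition of all tested compounds plus 3 SD, set per campaign, cut at about 52% in these data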;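 also: 0% = DMSO treated cells and 100% = cells given Gossypol at 36 µM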
NCOA3 inh = human NCOA3 inhibition; Q9Y6Q9; HEK293 GAL4-SRC3 luciferase reporter, luminescence; inhibition, % at 3.6 µM; hit rate 0.17% among 360,000;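 active = inhibition above a per-campaign cutoff, the mean of all compounds plus 3 SD, cut at about 60% in these data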;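 also: 0% = DMSO-treated cells and 100% = gossypol-treated cells at 36 µM; higher means less SRC3-driven luciferase light from the GAL4 reporter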
Target sequence (Q9Y6Q9 whole entry, looked up, the tested form may be a part): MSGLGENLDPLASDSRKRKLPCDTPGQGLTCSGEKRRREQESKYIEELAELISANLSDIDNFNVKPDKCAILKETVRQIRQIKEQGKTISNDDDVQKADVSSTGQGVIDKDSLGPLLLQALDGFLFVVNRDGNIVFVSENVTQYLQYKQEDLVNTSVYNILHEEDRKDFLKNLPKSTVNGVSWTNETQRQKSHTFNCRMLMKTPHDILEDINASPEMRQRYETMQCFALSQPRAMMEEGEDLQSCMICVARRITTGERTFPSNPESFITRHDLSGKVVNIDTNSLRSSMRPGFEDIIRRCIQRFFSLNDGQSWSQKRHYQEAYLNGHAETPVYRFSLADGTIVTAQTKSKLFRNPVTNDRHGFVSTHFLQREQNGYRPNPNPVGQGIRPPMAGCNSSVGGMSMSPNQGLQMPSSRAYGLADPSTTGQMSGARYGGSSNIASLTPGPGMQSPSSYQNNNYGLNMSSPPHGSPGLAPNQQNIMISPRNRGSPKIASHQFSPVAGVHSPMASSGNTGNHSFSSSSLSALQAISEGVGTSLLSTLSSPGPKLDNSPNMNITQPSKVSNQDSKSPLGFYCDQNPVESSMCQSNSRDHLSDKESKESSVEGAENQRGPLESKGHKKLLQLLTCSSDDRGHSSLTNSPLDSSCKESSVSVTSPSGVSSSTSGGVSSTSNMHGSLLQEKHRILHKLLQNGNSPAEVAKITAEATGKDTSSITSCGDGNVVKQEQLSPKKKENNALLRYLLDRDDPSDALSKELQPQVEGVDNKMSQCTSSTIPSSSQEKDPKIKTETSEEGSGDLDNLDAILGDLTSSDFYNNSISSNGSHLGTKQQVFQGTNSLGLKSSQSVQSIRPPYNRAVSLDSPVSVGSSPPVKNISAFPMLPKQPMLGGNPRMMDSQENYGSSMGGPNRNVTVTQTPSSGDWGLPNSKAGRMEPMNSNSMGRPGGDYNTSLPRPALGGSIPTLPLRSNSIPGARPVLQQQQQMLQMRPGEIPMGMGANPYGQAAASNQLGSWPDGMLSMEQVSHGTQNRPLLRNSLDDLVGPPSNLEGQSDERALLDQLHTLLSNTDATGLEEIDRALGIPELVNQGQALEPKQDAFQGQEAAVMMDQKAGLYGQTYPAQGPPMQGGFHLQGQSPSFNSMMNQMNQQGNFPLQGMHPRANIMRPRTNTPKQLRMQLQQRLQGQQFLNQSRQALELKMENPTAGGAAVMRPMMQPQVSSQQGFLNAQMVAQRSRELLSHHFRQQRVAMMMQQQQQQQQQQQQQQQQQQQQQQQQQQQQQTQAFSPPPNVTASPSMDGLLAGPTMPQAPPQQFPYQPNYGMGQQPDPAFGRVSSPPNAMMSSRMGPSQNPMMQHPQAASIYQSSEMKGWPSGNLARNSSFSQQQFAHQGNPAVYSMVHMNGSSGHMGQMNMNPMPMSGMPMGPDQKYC
SRC1 inh = human NCOA1 inhibition; Q15788; HEK293 GAL4-SRC1 luciferase reporter, luminescence; inhibition, % at 3.6 µM; hit rate 0.12% among 360,000;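 active = inhibition above the campaign mean plus 3 SD, with each screening campaign given its own cutoff, cut at about 60% in these data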;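 also: 0% = DMSO treated cells and 100% = gossypol at 36 µM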
Gli-Sufu confirm = confirmation of Gli-SUFU pathway antagonists; AID 602428; Sufu-KO-LIGHT cells, Gli luciferase reporter, luminescence; hit rate 40% among 2,500; inhibition, % at 5 µM; shares compounds with Gli-Sufu antag;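 active = mean inhibition at 5 µM reaching about 45%, limit read from the data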;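 also: plate controls were DMSO-treated cells for no effect and wells lacking cells for full effect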
SufuKO cytotox = cytotoxicity counter-screen for Gli-SUFU antagonists. shares compounds with Gli-Sufu antag. Sufu-KO-LIGHT cells cytotoxicity, ATP luminescence. cytotoxicity, % at 5 µM. hit rate 32% among 2,500. AID 651994;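 active = mean cytotoxicity at 5 µM above about 25%, limit read from the data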;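 also: cells exposed to compound overnight for roughly 16 to 18 hours; plate controls were DMSO wells with cells for no effect and medium without cells for full effect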
Wnt3a counter = Wnt3a reporter inhibition counter-screen. shares compounds with Gli-Sufu antag. Wnt-LIGHT cells, Wnt3a-driven luciferase reporter, luminescence. inhibition, % at 6.25 µM. hit rate 20% among 2,500. AID 651995;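 active = mean inhibition above about 25%, limit read from the data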
Numbers without * were called inactive; . = no result shown.

SMILES	Gli-Sufu antag	LRH-1 inv ag	NR2F2 inh	NCOA2 inhibitor	NCOA3 inh	SRC1 inh	Gli-Sufu confirm	SufuKO cytotox	Wnt3a counter
CCCCN(C)C(=O)CN1C(=O)C2CCCCN2C(=O)c2ccccc21 (stereo not drawn)	.	.	5.9	-20.0	.	.	.	.	.
N#Cc1c(-c2cccc(Br)c2)cc(-c2cccnc2)nc1N	53.3	17.7	-32.0	3.4	4.8	3.8	19.9	-0.4	-21.2
Cc1ccc2oc(=O)c3cnn(CC(=O)NC4CCC(C)CC4)c3c2c1 (stereo not drawn)	53.7	21.2	2.3	-0.5	2.4	-26.0	21.2	17.4	-18.2
CCN(CC)CCn1c(NCc2ccc(OC)cc2)nc2ccccc21	55.8*	-36.3	-6.2	-6.4	3.6	-18.8	26.3	6.3	-18.4
O=[N+]([O-])c1ccc(O)c(-c2nc(-c3ccccc3)c(-c3cccs3)[nH]2)c1	51.6	-19.5	13.8	-4.5	-2.8	5.6	70.2*	10.6	66.7*
COc1ccccc1NC(=O)N1CCCC1C(=O)NCC1CCCO1 (stereo not drawn)	50.3	14.0	-4.8	10.9	-6.3	3.1	25.4	8.6	-7.1
CCCCNc1cccc2c1S(=O)(=O)N[C@H](C)CO2	.	.	-20.6	-39.8	.	.	.	.	.
Cc1ccccc1NC(=O)NCCCCc1ccccc1	96.0*	-6.2	-14.1	-7.3	-20.0	-17.9	6.1	22.9	-74.3
Cc1ccccc1-c1ccc2c(c1)[C@@H]1C[C@H](N(C)C(=O)Nc3ccccc3)[C@H]([C@H](C)O)CN1CC2	.	.	-8.1	-2.6	.	.	.	.	.
Cc1ccc(-c2nc(CSCC(=O)N3CCN(C(=O)c4ccco4)CC3)c(C)o2)cc1	0.2	-16.2	24.2	-5.4	11.4	-16.2	.	.	.
Cc1sc2c3ccsc3ccc2[n+]1C	-2.4	3.4	8.8	-12.5	-4.2	-12.5	.	.	.
CCOc1cc(C(=O)N/N=C/C(Br)=C/c2ccccc2)cc(OCC)c1OCC	54.6	13.9	-8.3	14.7	7.4	-17.3	64.5*	46.8*	-40.7
Cc1cc(C(=O)NNCc2ccccc2)no1	-8.7	-21.5	7.4	1.5	3.5	-12.6	.	.	.
O=C(COc1ccc2c3c(c(=O)oc2c1)CCCC3)NCCCN1CCOCC1	94.5*	50.7	4.2	-15.9	-17.9	-14.6	20.4	23.9	-58.8
COc1ccc(-c2c[n+]3c(n2-c2ccccc2)CCCCC3)cc1	83.7*	39.9	32.6	10.0	33.4	36.0	85.4*	35.3*	34.2*
CC(C)(C)CC(=O)Nc1cc(S(=O)(=O)N2CCCCCC2)ccc1Cl	59.7*	4.7	0.1	15.6	1.6	-3.9	17.5	5.3	-20.2
CCN1C(=NCCCOC(C)C)N[C@@H](CCc2ccccc2)[C@H](C(=O)NCCCOC(C)C)[C@H]1C	55.6*	15.0	-9.9	16.1	6.0	0.1	56.8*	29.8*	-23.5
COc1ccc(C(CCN(Cc2ccc(OC)c(OC)c2)C(C)=O)c2ccccc2)cc1 (stereo not drawn)	56.8*	-11.6	12.6	11.3	8.3	13.0	22.9	22.7	12.1
Cn1c(=O)cc(OCCCC(=O)NCc2cccnc2)c2ccccc21	0.7	11.6	-16.3	-17.9	12.7	-23.3	.	.	.
COc1cc(-c2noc(C)c2/C=C/c2ccc(OC(C)=O)cc2)cc(OC)c1OC	53.2	40.2	-96.1	-3.3	5.2	-8.5	68.9*	58.4*	4.8
CN1/C(=C\C(=O)COC(=O)CNC(=O)c2ccccc2F)C(C)(C)c2ccccc21	1.5	-9.7	-7.6	30.1	10.8	11.0	.	.	.
Cc1ccccc1-c1ccc2c(c1)[C@@H]1C[C@H]3[C@@H](CN1CC2)[C@H](C)ON3C	.	.	13.6	6.0	.	.	.	.	.
CCOc1ccc(CNC(=O)CN2C(=O)CSc3ccc(S(=O)(=O)N4CCOCC4)cc32)cc1OC	-4.0	-6.7	1.5	9.3	1.8	-9.7	.	.	.
COc1ccc(NC(=O)c2cccc(N3C(=O)C4C5C=CC(C6CC56)C4C3=O)c2)c(OC)c1 (stereo not drawn)	55.5*	2.4	8.7	-16.2	-11.1	-1.1	28.8	-3.4	8.9
COc1ccc(S(=O)(=O)Nc2ccccc2C(=O)NC2CC2)cc1NC(C)=O	-3.8	-5.2	2.8	3.3	-10.2	7.1	.	.	.
SMILES	Gli-Sufu antag	LRH-1 inv ag	NR2F2 inh	NCOA2 inhibitor	NCOA3 inh	SRC1 inh	Gli-Sufu confirm	SufuKO cytotox	Wnt3a counter
COC(=O)c1ccc(=O)n(-c2ccc(OC)cc2)c1	76.3*	-1.4	-8.8	-21.0	5.0	-15.2	20.4	1.8	-1.1
Cc1n[nH]c(C)c1S(=O)(=O)N1CCN(S(=O)(=O)c2cccc(F)c2)CC1	1.9	8.9	3.5	-32.2	1.0	2.5	.	.	.
COc1ccc(CCNC(=O)CCNC(=O)c2ccco2)cc1	71.7*	3.5	3.2	-34.5	7.8	-4.7	14.3	28.1*	-3.1
Cc1cc(C(=O)NCc2ccccc2)no1	88.9*	3.9	3.0	-43.7	-2.6	-6.2	22.7	19.1	-9.3
O=C(NCCCn1ccnc1)/C(=C\c1cccnc1)NC(=O)c1ccco1	-3.3	7.0	2.4	6.0	14.1	3.7	.	.	.
CC(=O)Nc1ccc(NC(=O)Nc2ccccc2C)cc1	75.6*	-15.8	-18.4	-23.3	-14.2	-13.2	26.5	-2.2	-43.8
O=C(Nc1ccc(C(O)(C(F)(F)F)C(F)(F)F)cc1)c1ccc(F)cc1Cl	.	.	-14.0	.	.	.	.	.	.
Cc1cc(C)c2c(=N)c3ccccc3n(CCCCCCCCn3c4ccccc4c(=N)c4c(C)cc(C)nc43)c2n1	15.5	5.4	-16.7	-22.1	-5.4	11.7	.	.	.
CCCCn1c(SCc2c(C)noc2C)nc2cc(S(N)(=O)=O)ccc21	50.5	34.6	-65.6	-71.6	18.8	-5.1	62.0*	0.8	-13.1
COc1ccc2c(c1)[C@@H](NC(=O)C(F)(F)F)[C@@H]1CCCC[C@]21c1ccccc1	.	.	12.3	7.4	.	.	.	.	.
O=P(CCc1ccccc1)(c1ccccc1)c1ccccc1	3.8	-1.9	-5.5	-30.4	-15.5	-9.5	.	.	.
COc1ccc(COC(=O)C2CCN(S(=O)(=O)c3ccc(C)cc3)CC2)cc1	-5.5	16.7	-11.4	-7.6	13.8	-19.1	.	.	.
CC12CCC(C(S(=O)(=O)Nc3ccccc3)C1=O)C2(C)C (stereo not drawn)	0.7	11.8	-8.2	-1.9	2.9	-6.2	.	.	.
O=C(Cn1c(-c2ccccc2)c[n+]2ccsc12)c1ccc(Br)cc1	50.4	9.5	-18.2	-22.4	9.0	-26.1	45.1*	17.3	-30.7
COc1ccc(NC(=O)c2oc3ccccc3c2NC(=O)c2ccco2)c(OC)c1	54.4	-13.0	22.6	-9.7	6.6	0.9	33.1	42.6*	0.6

Compound activity from PubChem.
